What all share (assay): NCI-60 one-dose screen, 48 h (100 = growth as untreated, 0 = no growth, -100 = all killed)
Conditions in all cases: 10 µM unless noted

Test [1] concerns DU-145 prostate.
Test [2] deals with K-562 leukemia.
The subject of test [3] is MALME-3M melanoma.
In test [4] the test system is MDA-MB-231 breast.
For test [5], the system named is RXF 393 renal.
Test [6] concerns SF-268 CNS.
Test [7] has as its system SF-295 CNS.
Test [8] deals with SF-539 CNS.
In test [9] the test system is M14 melanoma.
Test [10] has as its system HCT-15 colon.
Test [11] concerns HT29 colon.
In test [12] the test system is SNB-75 CNS.
For test [13], the system named is U251 CNS.
The subject of test [14] is PC-3 prostate.
Test [15] relates to SK-MEL-5 melanoma.
The subject of test [16] is UACC-62 melanoma.
Test [17] relates to LOX IMVI melanoma.
For test [18], the system named is SK-MEL-28 melanoma.
In test [19] the test system is UACC-257 melanoma.
Test [20] has as its system SNB-19 CNS.

Here are results for eleven molecules from PubChem BioAssay (NCI).

Structures are written as SMILES. Compounds without any hit were thinned out: in the full panel of roughly 83,000, 20% have a hit.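 Activity criterion: percent growth below 10, measured after cells in 96-well plates were exposed to a single compound concentration for 48 hours.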 A number with no mark means an inactive call. Activity calls are given as the source filed them.

Regarding `Cc1cc2cc3cc(C)c(N(C)C)cc3nc2cc1N(C)C`, the growth was 25.4% in [1]; 41.5% in test [2]; 28.4% in test [3]; 63.2% in test [4]; 24% in [5]; 13.9% in test [6]. Further, the growth in [7] was 19.4%; in test [8], 8.78% (active); in [9], 37.4%; in test [10] it was 71.6%; in test [11] it was 15.9%; in test [12] it was 26.6%. Besides, the growth is 15.4% in [13]; 4.41% (active) in test [14]; 28.5% in [15]; 58.5% in test [16]; 24% in test [17]; 40.6% in test [18].

Take `NS(=O)(=O)c1ccc(-n2ncc3c(=O)[nH]c(CN4CCN(c5cc6c(cc5F)c(=O)c(C(=O)O)cn6C5CC5)CC4)nc32)cc1`: the growth was 110% in test [1]; 95.8% in test [2]; 105% in test [3]; 85.8% in [4]; 98.2% in test [5]; 91.6% in [6]. Also, the growth in [7] is 91.8%; in [8], 97%; in [19] it was 105%; in test [10], 89.7%; in [11], 101%; in test [20] it was 94.9%. The growth in [13] is 102%; in test [14] it was 82.5%; in [15], 96.7%; in test [16] it was 74%; in test [17] it was 97.2%; in test [18] it was 93.5%.

Turning to `CC(C)[C@H]1COC(=O)N1[C@@H]1C(=O)N([C@@H](CCC(=O)N2CCN(C3CCCC3)CC2)C(=O)N[C@@H]2CCCc3ccccc32)[C@@H]1/C=C/c1cccc(Br)c1`, the growth in test [1] was 40.5%; in [2], 41.9%; in test [3] it was 13.1%; in test [4], 26.3%; in test [5], 53.3%; in [6], 8.27% (active). The growth in [7] was 51.5%; in [19] it was -34.6% (active); in test [9], 25.8%; in [10], 20.9%; in test [11], -15.3% (active); in test [12], 50%. The growth in test [20] is 44.7%; in test [13], 27.5%; in [14], 29.7%; in test [15], -82.2% (active); in test [16], 47.3%; in [17], -32% (active). Moreover, the growth in [18] was 32.2%.

As to `COC(/C=C/c1ccc([N+](=O)[O-])cc1)OC`, the growth is 119% in test [1]; 105% in test [2]; 109% in [3]; 91.2% in test [4]; 87.5% in test [5]; 106% in test [6]. The growth was 106% in test [7]; 90.8% in test [19]; 77.2% in test [9]; 116% in [10]; 94.7% in test [11]; 85.9% in test [12]. Moreover, the growth in test [20] is 91.2%; in [13] it was 74.5%; in [14] it was 95.1%; in [15], 98.3%; in [16] it was 89.9%; in test [17], 8.46% (active). The growth in test [18] is 93.5%.

For the molecule `C/C(=C(/c1ccc(O)cc1)c1ccc(OCCN(C)C)cc1)c1ccccc1`, the growth is 98.1% in test [1]; 36.6% in test [2]; 79.9% in [3]; 85.2% in test [4]; 69.3% in test [5]; 83.3% in test [6]. Moreover, the growth in [7] was 98.1%; in test [19] it was 78.1%; in [9], 65.1%; in test [10], 73.9%; in test [11] it was 22.1%; in [12], 53.4%. Also, the growth in [20] was 96.1%; in [13], 70.5%; in test [14], 80.3%; in test [15], 75.1%; in test [16] it was 36.8%; in test [17] it was 82.8%. Further, the growth in test [18] is 45.3%.

Consider `Oc1c(Cl)cc(Cl)cc1CNc1nccnn1`, for which the growth is 101% in [1]; 125% in test [2]; 93.9% in test [3]; 104% in test [4]; 108% in test [5]; 96.6% in test [6]. Further, the growth was 101% in [7]; 105% in test [19]; 91.9% in test [9]; 101% in test [10]; 105% in test [11]; 78.1% in [12]. Besides, the growth is 95.8% in test [20]; 102% in [13]; 94.8% in test [14]; 102% in test [15]; 93.9% in test [16]; 99.4% in [17]. The growth in test [18] was 106%.

On to `CCN(CC)C12CCCCC1(C)C(C#N)(C#N)C(C#N)=C(N)O2` (configuration not stated), for which the growth is 107% in test [1]; 95.5% in test [2]; 92.3% in test [3]; 108% in [4]; 144% in [5]; 99.6% in [6]. Also, the growth in test [7] was 98%; in test [19] it was 114%; in [9] it was 102%; in test [10] it was 106%; in test [11], 101%; in [12], 92.1%. Moreover, the growth in test [20] is 106%; in test [13], 103%; in [14] it was 115%; in [15], 116%; in test [16] it was 90.8%; in test [17] it was 98.9%. In test [18], the growth was 99.3%.

In the case of `O=C1CC(c2nc3ccccc3[nH]2)CN1C1CCCCC1` (configuration not stated), the growth in [1] was 110%; in test [2], 102%; in test [3], 103%; in test [4], 102%; in [5] it was 111%; in test [6] it was 101%. In addition, the growth is 97.3% in test [7]; 101% in test [19]; 104% in test [9]; 105% in test [10]; 102% in test [11]; 90.1% in test [12]. The growth in test [20] was 110%; in test [13], 99.7%; in test [14] it was 93.3%; in test [15] it was 101%; in [16], 104%; in test [17], 93.9%. The growth in test [18] was 112%.

`O=C1C[C@H](N2C(=O)c3ccccc3S2(=O)=O)C2CO[C@@H]1O2`: the growth in test [1] is 87.8%; in test [2] it was 55.6%; in [3], 97.2%; in [4] it was 110%; in [5], 86.8%; in [6] it was 102%. Also, the growth is 93.7% in test [7]; 84.3% in [19]; 84.2% in [9]; 59.6% in test [10]; 70.4% in [11]; 91.3% in test [12]. Also, the growth is 106% in [20]; 93.3% in test [13]; 99.7% in test [14]; 96.2% in [15]; 100% in [16]; 18.9% in test [17]. In test [18], the growth is 66.1%.

`COc1ccc(/C(=C/c2ccc3ccccc3c2)c2nn[nH]n2)cc1OC`: the growth is 20.9% in test [1]; 17.8% in [2]; 49.1% in [3]; 44.8% in test [4]; -13.3% (active) in test [5]; 53.3% in test [6]. In addition, the growth was 4.59% (active) in [7]; 66.3% in test [19]; 10.9% in [9]; 31.1% in test [10]; 5.54% (active) in test [11]; -7.45% (active) in test [12]. The growth in test [20] was 51.1%; in [13] it was 14.3%; in test [14], 18.6%; in [15] it was 23.5%; in [16] it was 21.5%; in [17] it was 37.6%. The growth in test [18] was 56.6%.

As for `C=C1CCC2C3(C)COC(c4ccccc4Br)OC3CCC2(C)C1C/C=C1/C(=O)OCC1OC(C)=O` (configuration not stated), the growth in test [1] was 21.4%; in test [2], -43% (active); in test [3], -44.6% (active); in test [4] it was -37.1% (active); in [5], -57.2% (active); in test [6] it was -13.4% (active). For the same molecule, the growth is 27.6% in test [7]; -41.6% (active) in [19]; -36.7% (active) in test [9]; -36.2% (active) in test [10]; -46.2% (active) in test [11]; -25.3% (active) in test [12]. Further, the growth in test [20] was 102%; in test [13], -95.9% (active); in test [14], -17.1% (active); in test [15], -57.1% (active); in test [16] it was -18.4% (active); in [17], -92% (active). Moreover, the growth in test [18] is -52.9% (active).
